Calls of active or inactive are those of the source. How the source made its calls: active means hit-call score of the fitted dose curve at least 0.9, where 1 is the maximum; inactive means score below 0.9.
What follows are molecules tested against Peroxisome proliferator-activated receptor gamma (Homo sapiens) (UniProt P37231) (assay: ATG_hPPARg_EcoTox2: Attagene TRANS-FACTORIAL EcoTox-2 HepG2 Assay for human Peroxisome Proliferator-activated Receptor gamma (PPARg)).
Method: ATG_EcoTox2 is a cell-based, multiplexed assay created by modifying the existing Attagene TRANS-FACTORIAL system to include a panel of nuclear receptors from some or all the following species: human (Homo sapiens), african clawed frog (Xenopus laevis), rainbow trout (Oncorhynchus mykiss), japanese medaka (Oryzias latipes), and zebrafish (Danio rerio). The ECOTOX2-FACTORIAL format uses HepG2, a human liver cell line, with measurements taken at 24 hours after chemical dosing in a 24-well plate. ATG_hPPARg_EcoTox2 is one of 29 assay components calculated in the ATG_EcoTox2 assay. It is designed to make measurements of mRNA induction, a form of inducible reporter, as detected with fluorescence intensity signals by Reverse transcription polymerase chain reaction (RT-PCR) and Capillary electrophoresis technology.The assay endpoint ATG_hPPARg_EcoTox2 was analyzed in the positive analysis fitting direction relative to DMSO as the negative control and baseline of activity. Using a type of inducible reporter, measures of mRNA for gain-of-signal activity can be used to understand the reporter gene at the transcription factor-level as they relate to the gene PPARg. Furthermore, this assay endpoint can be referred to as a primary readout, because this assay has produced multiple assay endpoints where this one serves a reporter gene function. To generalize the intended target to other relatable targets, this assay endpoint is annotated to the nuclear receptor intended target family, where the subfamily is non-steroidal.
Human liver HepG2 cells are transiently transfected with multiple reporter transcription units (MRTUs) in 6-well plates using FuGene 6 reagent (Roche; 3 ml FuGene/1 mg DNA). The MRTU constructs are regulated by a cis-regulating element (promoter). Each RTU expresses a GAL4-UAS that regulates the transcription of a nearby target reporter gene sequence. A major difference between the CIS and TRANS system is that in CIS activities of endogenous TFs are measured, whereas the TRANS assay evaluates changes in activities of exogenous, chimeric NR-Gal4 proteins. […] At the end of 24 hour incubation, total RNA was isolated using TriZol reagent (Invitrogen). The isolated RNA is then reverse-transcribed using oligo(dT) primer and Mo-MLV reverse transcriptase (Invitrogen) with DNAse I (Ambion) treatment for 30 min. The one-tenth of the produced cDNA was amplified by PCR using Taq DNA polymerase (Invitrogen) and two reporter sequence-specific primers. […] The fragments were purified using Qiaquick PCR columns (Qiagen), analyzed on an ABI 3130xL genetic analyzer (Applied Biosystems) with peak positions identified by using a set of X-rhodamine (ROX)-labeled MapMarker1000 molecular weight standards (BioVentures). […]

Chain of Peroxisome proliferator-activated receptor gamma (Homo sapiens) (P37231 whole entry, looked up): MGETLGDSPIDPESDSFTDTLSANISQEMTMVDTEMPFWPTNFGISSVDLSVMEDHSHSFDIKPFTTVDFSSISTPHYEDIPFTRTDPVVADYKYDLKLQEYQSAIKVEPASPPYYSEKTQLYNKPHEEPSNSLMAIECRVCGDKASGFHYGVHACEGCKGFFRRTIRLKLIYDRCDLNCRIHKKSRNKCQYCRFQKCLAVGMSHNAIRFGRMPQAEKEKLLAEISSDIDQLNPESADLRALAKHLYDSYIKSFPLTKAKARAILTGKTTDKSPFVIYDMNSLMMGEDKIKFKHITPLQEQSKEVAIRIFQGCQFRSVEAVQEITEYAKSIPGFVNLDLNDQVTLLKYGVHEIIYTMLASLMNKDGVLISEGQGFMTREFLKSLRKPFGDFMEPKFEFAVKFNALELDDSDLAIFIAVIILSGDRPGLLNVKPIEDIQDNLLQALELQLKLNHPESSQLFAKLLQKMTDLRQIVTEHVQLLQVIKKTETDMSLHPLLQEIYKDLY

| SMILES | AC50 |
| --- | --- |
| O=P(Oc1ccccc1)(Oc1ccccc1)Oc1ccccc1 | 5.76 µM (active) |
| CCCCOCN(C(=O)CCl)c1c(CC)cccc1CC | 1.53 µM (active) |
| O=S(=O)(O)C(F)(F)C(F)(F)C(F)(F)C(F)(F)C(F)(F)C(F)(F)F | 42.7 µM (active) |
| [Cl][Sn]([c]1ccccc1)([c]1ccccc1)[c]1ccccc1 | 0.0461 µM (active) |

From PubChem BioAssay AID2284351 (EPA ToxCast)
